Reference: PubChem BioAssay (NCATS)
Unmarked numbers belong to inactive results. Calls follow the shape of the dose curve; as a rule, active = well fitted curve in the direction sought with a large enough effect; inconclusive = small, poorly fitted or top-dose-only effect, or another doubt; inactive = no such curve, though single readings can be large or run the other way.

Assay: Cellular Toxicity (caspase-3) MRC-5 (AID 659)
Details: MRC-5 cells, luminescence, normalized: DMSO 0%, 10 µM staurosporine 100%; series mostly up to 91.7 µM; caspase-3 activation: at the top concentration
Excerpt: NIH Chemical Genomics Center [NCGC]
NIH Molecular Libraries Screening Centers Network [MLSCN]
National Institutes of Environmental Health Sciences [NIEHS]
National Toxicology Program [NTP]
We have developed a 1536-well cell-based assay for quantitative high throughput screening (qHTS) against a number of cell lines to determine in vitro caspase 3/7 activity of small molecules. This particular assay uses the MRC-5 cell line which is derived from human normal lung fibroblasts.
NCGC Assay Protocol Summary:
The Caspase-Glo 3/7 assay (Promega) is a homogeneous method to measure caspase-3 and caspase-7 activities in cultured cells. The quantitation of caspase 3/7 activity is based on the cleavage of a peptide-aminoluciferin substrate. After caspase cleaves the substrate the free aminoluciferin is liberated and serves as the substrate of luciferase, which generates the light. The luminescent signal is proportional to amount of caspase 3/7 activity present.
Using the Caspase-Glo 3/7 assay, the amount of caspase 3/7 activity was measured in the MRC-5 line with complete culture medium following compound treatment for 16 hours. The assay was performed in opaque white 1536-well plates. In the screen, tamoxifen and staurosporine were used as positive controls. Library compounds were measured for their ability to cause the activation of caspase 3/7 in the cell line, as reflected by an increase in luminescence signal, in a concentration-dependent manner. Data were normalized to the controls for basal activity (DMSO only) and 100% stimulation (10 uM staurosporine). AC50 values were determined from concentration-response data modeled with the standard Hill equation.
qHTS protocol for caspase 3/7 assay in MRC-5 cells
[Step] [Parameter] [Value] [Description]
1. Reagent; 5 uL; 1500 MRC-5 cells/well
2. Time; 5 hr; 37 °C incubation
4. Controls; 23 nL; Tamoxifen 0.23 uM to 100 uM & staurosporine 1.4 pM to 100 uM
5. Time; 16 hr; 37 °C incubation
6. Reagent; 5 uL; Caspase-Glo 3/7 reagent
7. Time; 1 hr; Room Temperature
8. Detection; Luminescence; Viewlux plate reader
Keywords: caspase 3/7, apoptosis, MRC-5 cell line, luminescence, NTPHTS, NTPHTS_NCGC, NIEHS, EPA, DSSTox, MLSMR, MLSCN, NIH Roadmap, qHTS, NCGC

SMILES | caspase-3 activation
CCC(=O)/C=C/C1C(C)=CCCC1(C)C (stereo not given) | 0.0281%
CC(C)(c1cc(Br)c(OCC(Br)CBr)c(Br)c1)c1cc(Br)c(OCC(Br)CBr)c(Br)c1 (stereo not given) | 0.625%
COC(=O)CCCC(=O)OC | 0.292%
Cc1cccc2cccnc12 | -0.559%
CC(C)(C)c1ccc(OCC2CO2)cc1 (stereo not given) | 1.87%
C1COC1 | -2.54%
CCCCCO | -1.86%
CCCOCC(C)OCC(C)O (stereo not given) | 2.17%
OC/C(Br)=C(\Br)CO | -0.161%
Nc1cccc2c(=O)[nH][nH]c(=O)c12 | 0.494%
Cc1ccc(C)c(O)c1 | 1.51%
CCCCC(CC)COCC1CO1 (stereo not given) | 3.34%
CC(=O)C1(C)CC2=C(CCCC2(C)C)CC1C (stereo not given) | 0.727%
C[C@@H]1CC2(OC3C[C@@]4(C)C5=CC[C@H]6C(C)(C)C(O[C@@H]7OC[C@@H](O)[C@H](O)[C@H]7O)CC[C@@]67C[C@@]57CC[C@]4(C)C31)OC(O)C1(C)OC21 (stereo not given in full) | 0.111%
O=C(O)c1cc(Cl)cc(Cl)c1 | -1.24%
CC(=O)Nc1ccc(C)cc1 | 0.869%
[O-]/[N+](=N\O)c1ccccc1 | -4.19%
CC1CCCO1 (stereo not given) | -1.88%
CC(C)N=C=NC(C)C | 0.176%
CCOC(=O)C(C)C(C)=O (stereo not given) | 1.11%

SMILES | caspase-3 activation
Cc1ccco1 | -0.432%
CCCCC(=O)N(C)C | 1.6%
C=CCOC(=O)CCCCCCCC | -1.16%
O=Nc1ccc(NO)cc1 | -2.17%
C=C(C)OC(C)=O | -0.521%
C=CCCCCCCC=C | 0.831%
COc1cccc2sc(N)nc12 | 0.808%
CCC(C)O (stereo not given) | -0.571%
CCc1ccccc1O | 2.02%
Cc1cccc2ccccc12 | 1.26%
CCN(CC)c1cccc(O)c1 | 0.853%
O=C(O)c1cccc(Cl)c1Cl | -1.01%
CC(C)(C)OC=O | 0.451%
CCCCCCC(=O)O | -1.13%
C=CCn1c(=O)n(CC=C)c(=O)n(CC=C)c1=O | -1.97%
CC(CCl)OC(C)CCl (stereo not given) | -2.24%
C=C(C)C(=O)OC | 0.228%
O=Cc1ccccc1Cl | 0.96%
CCCCCCO | -0.734%
Cc1c(N)cccc1[N+](=O)[O-] | -0.0632%
